PubChem BioAssay (NCATS)
Values without a mark were called inactive. Calls come from the whole dose curve.

Test: qHTS drug screen for cell cycle checkpoint inhibitors in PARPi-resistant BRCA-mutant ovarian cancer cell lines. (AID 1963452)
Settings: PEO1/OlaR viability, CellTiter-Glo luminescence, 96 h; active compounds read low
How it was run: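 PEO1, PEO4 and PEO1/OlaR ovarian cancer cells, 600 per well, exposed 96 h at 37C to a dilution series. Viability read by CellTiter-Glo luminescence, normalized to DMSO and empty wells; activity summarized as Z-AUC.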
Molecule `CC(=O)Nc1ccc(OC[C@](C)(O)C(=O)Nc2ccc([N+](=O)[O-])c(C(F)(F)F)c2)cc1` has a Z-AUC of -0.618. For `CCOC(=O)c1c(C(C#N)=CN)c2ccc(Cl)c(Cl)c2n1C`, the Z-AUC was 0.895. With `Cc1c(C(=O)Nc2cccc(C(F)(F)F)c2)cc(-c2ccccc2)n1CCCN1CCOCC1` the Z-AUC was -1.03. In the case of `CC(C)[C@]12O[C@H]1[C@@H]1O[C@]13[C@]1(O[C@H]1C[C@H]1C4=C(CC[C@@]13C)C(=O)OC4)[C@@H]2O`, the Z-AUC was -2.76. With `N=c1c2c(-c3ccccc3)c(-c3ccccc3)n(Cc3ccccc3)c2ncn1C1CCC(O)CC1` (stereo not given) the Z-AUC was 0.292. With `O=C(N[C@@H](COc1ccc2[nH]c(=O)[nH]c2c1)c1ccccc1)c1cccn(Cc2ccc(F)c(F)c2)c1=O` the Z-AUC was -0.315. With `O=C(NCC1CCOCC1)c1cnc(Nc2ccc(Cl)cc2Cl)nc1C(F)(F)F` the Z-AUC was 1.22. For `CC1(N2CCC(n3c([C@@H]4CCCNC4)nc4ccccc43)CC2)CCCCCCC1`, the Z-AUC was 1.01. With `O=C(Oc1ccc([N+](=O)[O-])cc1)N1CCN(Cc2cccc(Oc3ccccc3)c2)CC1` the Z-AUC was 1.13. For `CCN(CC)C(=O)c1ccc(C2=CC3(CCNCC3)Oc3cccc(O)c32)cc1`, the Z-AUC was -0.151. For `Cc1[nH]nc2ccc(-c3cncc(OC[C@@H](N)Cc4c[nH]c5ccccc45)c3)cc12`, the Z-AUC was -2.34. Work on `COc1ccc(C(=O)c2c(C)n(CCN3CCOCC3)c3cc(I)ccc23)cc1` yielded a Z-AUC of -0.298. Molecule `O=C(N[C@H]1CN2CCC1CC2)c1ccc(Cl)cc1` has a Z-AUC of -0.714. `CN1CCN(c2ccc([N+](=O)[O-])c3no[n+]([O-])c23)CC1` showed a Z-AUC of 1.21. `O=c1cccc2n1CC1CNC[C@H]2C1` gave a Z-AUC of 1.36. Molecule `CN[C@@H]1Cc2cccc3[nH]c(=O)n(c23)C1` has a Z-AUC of 1.45. Molecule `CC(C)(C)c1cc(C=C(C#N)C#N)cc(Br)c1O` has a Z-AUC of 1.28. Molecule `CCNC(=O)CC1N=C(c2ccc(Cl)cc2)c2cc(OC)ccc2-n2c(C)nnc21` (stereo not given) has a Z-AUC of 0.242. For `CCN1CCN(C(=O)Cc2ccc(Nc3ncc(F)c(Nc4ccc(C(=O)Nc5ccccc5Cl)cc4)n3)cc2)CC1`, the Z-AUC was 0.278. Work on `CCNC(=O)C[C@@H]1N=C(c2ccc(Cl)cc2)c2cc(OC)ccc2-n2c(C)nnc21` yielded a Z-AUC of -0.661. With `CC(C)(O)C(=O)Nc1ccc([N+](=O)[O-])c(C(F)(F)F)c1` the Z-AUC was 1.27. Molecule `COCC1(CO)C(=O)C2CCN1CC2` (stereo not given) has a Z-AUC of 0.503. Molecule `COc1ccc(N(C(=O)Oc2c(C)cccc2C)c2ccnc(Nc3ccc(N4CCN(C)CC4)cc3)n2)c(OC)c1` has a Z-AUC of -0.241. For `CCCCCC[C@H]1C(=O)O[C@H](C)[C@H](NC(=O)c2cccc(NC=O)c2O)C(=O)O[C@@H](C)[C@@H]1OC(=O)CC(C)C`, the Z-AUC was -1.4. For `CC(C)[C@H]1C(=O)N[C@H](CO)Cc2c[nH]c3cccc(c23)N1C`, the Z-AUC was 0.277. For `O=S(=O)(CC1CS1)c1ccc(Oc2ccccc2)cc1` (stereo not given), the Z-AUC was 1.02. In the case of `COC1=C[C@@H]2[C@@H]3Cc4ccc(OC)c(O)c4[C@]2(CCN3C)CC1=O`, the Z-AUC was 0.716. With `C[C@](O)(COc1ccc(C#N)cc1)C(=O)Nc1ccc(C#N)c(C(F)(F)F)c1` the Z-AUC was 0.66. Work on `COc1ccc2c(c[n+](C)c3c4cc5c(cc4ccc23)OCO5)c1OC` yielded a Z-AUC of -0.492. `CCOC(=O)Nc1ccc(NCc2ccc(F)cc2)cc1N` showed a Z-AUC of -0.328. Molecule `C[C@]12CC[C@H]3[C@@H](CCC4=CC(=O)CC[C@@]43C)[C@H]1CC[C@H]2OC(=O)CCC1CCCC1` has a Z-AUC of -0.757. For `O=C(Oc1ccc([N+](=O)[O-])cc1)N1CCC(C(O)(c2ccc3c(c2)OCO3)c2ccc3c(c2)OCO3)CC1`, the Z-AUC was 0.0942. Work on `O=C(O)CNC(=O)c1c(O)c2ccccc2n(Cc2ccccc2)c1=O` yielded a Z-AUC of -0.292. With `O=c1[nH]c2ccccc2n1C1CCN(Cc2ccc(-c3[nH]c4cc5ncnc5cc4nc3-c3ccccc3)cc2)CC1` the Z-AUC was -0.823. `CCCN1CCO[C@@H]2c3cc(O)ccc3OC[C@H]21` showed a Z-AUC of 0.538.
